{"source": "the antibiotic and cytotoxicity screens of Wong et al. (2023)", "note": "About 1,500 (3.8%) of roughly 39,000 compounds were called active. Shown is part of a subset that was picked to be rich in actives.", "data": [{"system": "HSkMC (human skeletal muscle cells)", "experiment": "cytotoxicity call (relative viability < 0.9)", "settings": "10 µM", "values": [{"smiles": "C[C@H]1CN([C@@H](C)CO)C(=O)c2cccc(NC(=O)Nc3ccc4c(c3)OCO4)c2O[C@@H]1CN(C)Cc1ccc(C(F)(F)F)cc1", "cytotoxicity call": "inactive"}, {"smiles": "CC(C)NC(=O)N(C)C[C@H]1OCCCC[C@H](C)Oc2ccc(NS(C)(=O)=O)cc2C(=O)N([C@@H](C)CO)C[C@@H]1C", "cytotoxicity call": "inactive"}, {"smiles": "NS(=O)(=O)c1ccc2c(c1)COC2", "cytotoxicity call": "inactive"}, {"smiles": "COc1ccc(NC(=O)Nc2ccc3c(c2)C(=O)N([C@H](C)CO)C[C@H](C)[C@@H](CN(C)Cc2ccc(-c4ccccc4)cc2)O3)cc1", "cytotoxicity call": "inactive"}, {"smiles": "COc1ccc(CN(C)C[C@@H]2Oc3c(NC(=O)c4cc(C)nn4C)cccc3C(=O)N([C@H](C)CO)C[C@H]2C)cc1", "cytotoxicity call": "inactive"}, {"smiles": "C[C@@H]1CN([C@H](C)CO)C(=O)c2cc(NC(=O)CCN3CCOCC3)ccc2O[C@H]1CN(C)S(=O)(=O)c1ccccc1", "cytotoxicity call": "inactive"}, {"smiles": "CC(C)NC(=O)Nc1ccc2c(c1)CC(=O)N([C@@H](C)CO)C[C@H](C)[C@H](CN(C)Cc1ccc3c(c1)OCO3)O2", "cytotoxicity call": "inactive"}, {"smiles": "C[C@@H]1CN([C@@H](C)CO)S(=O)(=O)c2ccc(C#CCC3CCCC3)cc2O[C@@H]1CN(C)C(=O)CN(C)C", "cytotoxicity call": "inactive"}, {"smiles": "O=C(C[C@H]1CC[C@H]2[C@@H](COC[C@@H](O)CN2S(=O)(=O)c2ccc(Cl)cc2)O1)NCC1CCCCC1", "cytotoxicity call": "inactive"}, {"smiles": "C[C@@H]1CN([C@H](C)CO)C(=O)Cc2cc(NC(=O)Cc3cn(C)c4ccccc34)ccc2O[C@@H]1CN(C)Cc1ccc(-c2ccccc2)cc1", "cytotoxicity call": "inactive"}, {"smiles": "C[C@@H]1CN([C@H](C)CO)C(=O)c2cc(NC(=O)Nc3ccc(C(F)(F)F)cc3)ccc2O[C@@H](C)CCCCO[C@@H]1CN(C)S(=O)(=O)c1cccs1", "cytotoxicity call": "inactive"}, {"smiles": "C[C@@H]1CN([C@@H](C)CO)C(=O)c2cccc(NC(=O)Nc3ccccc3)c2O[C@H]1CN(C)Cc1ccc(C(=O)Nc2ccccc2N)cc1", "cytotoxicity call": "inactive"}, {"smiles": "Nc1ncnc2c1ncn2[C@@H]1O[C@H](CO)[C@@H](O)[C@@H]1O", "cytotoxicity call": "inactive"}, {"smiles": "COC(=O)[C@H](Cc1ccccc1)NC(=O)[C@@H](N)CC(=O)O", "cytotoxicity call": "inactive"}, {"smiles": "Cc1ccc(S(=O)(=O)Nc2ccc3c(c2)C(=O)N([C@@H](C)CO)C[C@H](C)[C@@H](CN(C)Cc2ccc(Oc4ccccc4)cc2)O3)cc1", "cytotoxicity call": "inactive"}, {"smiles": "Nc1cccn2ncnc12", "cytotoxicity call": "inactive"}, {"smiles": "COc1ccc2c3c([nH]c2c1)[C@@H](CO)N(C[C@]13CCN(CC1)Cc1ccccc1F)S(=O)(=O)c1cn(cn1)C", "cytotoxicity call": "inactive"}, {"smiles": "C[C@@H]1CN([C@@H](C)CO)C(=O)c2cc(NC(=O)Nc3ccc(C(F)(F)F)cc3)ccc2O[C@@H](C)CCCCO[C@H]1CN(C)Cc1ccc2c(c1)OCO2", "cytotoxicity call": "active"}, {"smiles": "C[C@@H]1O[C@H]2Oc3c(-c4ccc(O)cc4)oc4cc(O)c(c(O)c4c3=O)-c3cc(ccc3O)/C=C\\C(=O)OC[C@H]3O[C@@H](O[C@H]([C@H]1O)[C@H]2O)[C@H](O)[C@@H](O)[C@@H]3O", "cytotoxicity call": "inactive"}, {"smiles": "C[C@@H]1CN([C@@H](C)CO)C(=O)Cc2cc(NC(=O)Nc3cccc4ccccc34)ccc2O[C@@H]1CN(C)S(=O)(=O)c1cccs1", "cytotoxicity call": "inactive"}, {"smiles": "Cc1cc(-c2ccc(NN=C3C=Cc4c(S(=O)(=O)O)cc(S(=O)(=O)O)c(N)c4C3=O)c(C)c2)ccc1NN=C1C=Cc2c(S(=O)(=O)O)cc(S(=O)(=O)O)c(N)c2C1=O", "cytotoxicity call": "inactive"}, {"smiles": "Cn1cc(N2C[C@]3(COCCN(C(=O)C4CC4)C3)OCC2=O)cn1", "cytotoxicity call": "inactive"}, {"smiles": "C[C@@H]1CN([C@@H](C)CO)C(=O)c2cc(NC(=O)Nc3cccc4ccccc34)ccc2O[C@@H](C)CCCCO[C@@H]1CN(C)Cc1ccccc1", "cytotoxicity call": "active"}, {"smiles": "C[C@@H]1CN([C@H](C)CO)C(=O)c2cc(NC(=O)Nc3ccc(C(F)(F)F)cc3)ccc2O[C@H]1CN(C)Cc1ccc(Cl)c(Cl)c1", "cytotoxicity call": "active"}, {"smiles": "COc1ccc(NC(=O)Nc2ccc3c(c2)C(=O)N([C@@H](C)CO)C[C@H](C)[C@H](CN(C)Cc2ccc(C(F)(F)F)cc2)O3)cc1", "cytotoxicity call": "inactive"}, {"smiles": "CO[C@@H]1CN(C)C(=O)c2cc(NS(=O)(=O)c3ccccc3C)ccc2OC[C@H](C)N(S(C)(=O)=O)C[C@H]1C", "cytotoxicity call": "inactive"}, {"smiles": "Cc1ccc(S(=O)(=O)Nc2ccc3c(c2)C(=O)N([C@H](C)CO)C[C@H](C)[C@H](CN(C)S(C)(=O)=O)OCCCC[C@@H](C)O3)cc1", "cytotoxicity call": "inactive"}, {"smiles": "O=C(C[C@@H]1C[C@H]2c3cc(NC(=O)NC4CCCC4)ccc3O[C@H]2[C@H](CO)O1)NCc1ccc(-c2ccccc2)cc1", "cytotoxicity call": "active"}, {"smiles": "COc1ccc(CN(C)C[C@@H]2OCCCC[C@H](C)Oc3ccc(NC(=O)Nc4ccc(C(F)(F)F)cc4)cc3C(=O)N([C@@H](C)CO)C[C@@H]2C)cc1", "cytotoxicity call": "active"}, {"smiles": "Cc1cc(C(=O)Nc2cccc3c2O[C@H](CN(C)C(=O)Nc2ccc4c(c2)OCO4)[C@@H](C)CN([C@H](C)CO)C3=O)n(C)n1", "cytotoxicity call": "inactive"}, {"smiles": "C[C@@H]1CN([C@H](C)CO)C(=O)c2cc(NS(=O)(=O)c3ccc(Cl)cc3)ccc2O[C@@H](C)CCCCO[C@@H]1CN(C)Cc1ccc(C(=O)O)cc1", "cytotoxicity call": "inactive"}, {"smiles": "C[C@@H]1CN([C@H](C)CO)C(=O)c2c(c3ccccc3n2C)-c2ccccc2CO[C@H]1CN(C)C(=O)Nc1ccc(-c2ccccc2)cc1", "cytotoxicity call": "inactive"}, {"smiles": "COc1ccc(S(=O)(=O)N(C)C[C@H]2OCc3cnnn3CCCC(=O)N([C@H](C)CO)C[C@@H]2C)cc1", "cytotoxicity call": "inactive"}, {"smiles": "CC(C)NC(=O)Nc1ccc2c(c1)C(=O)N([C@@H](C)CO)C[C@H](C)[C@@H](CN(C)S(=O)(=O)c1ccccc1)O2", "cytotoxicity call": "inactive"}, {"smiles": "COC(=O)CCc1c(c/2[nH]c1/C=C/1\\N=C(/C=C/3\\N=C(/C=C/4\\N/C(=C2)[C@]2(C)[C@H](C(=O)OC)C(=CC=C42)C(=O)OC)C(=C3C=C)C)C(=C1CCC(=O)O)C)C", "cytotoxicity call": "active"}, {"smiles": "COc1ccc(NC(=O)N(C)C[C@@H]2OCCCC[C@@H](C)Oc3ccc(NC(=O)Cc4ccccc4)cc3C(=O)N([C@H](C)CO)C[C@H]2C)cc1", "cytotoxicity call": "inactive"}, {"smiles": "Cc1noc(C)c1S(=O)(=O)N(C)C[C@H]1Oc2ccc(NC(=O)Cc3cn(C)c4ccccc34)cc2CC(=O)N([C@H](C)CO)C[C@@H]1C", "cytotoxicity call": "inactive"}, {"smiles": "O=S(=O)(N1CCOCC1)n1nnc2ccccc21", "cytotoxicity call": "inactive"}, {"smiles": "C[C@H]1CN([C@@H](C)CO)C(=O)c2cc(NS(=O)(=O)c3ccccc3)ccc2O[C@@H]1CN(C)Cc1ccc(-c2ccccc2)cc1", "cytotoxicity call": "inactive"}, {"smiles": "COC(=O)[C@@H](Cc1ccc(-n2cc(-c3ccc(C(=O)NO)s3)nn2)cc1)N1CC2=C[C@H](C3CC3)n3c(=O)n(C)c(=O)n3[C@@H]2[C@H]1[C@H](O)Cc1ccccc1", "cytotoxicity call": "inactive"}, {"smiles": "COc1ccc(S(=O)(=O)Nc2ccc3c(c2)C(=O)N([C@@H](C)CO)C[C@H](C)[C@H](CN(C)Cc2ccc(Cl)c(Cl)c2)OCCCC[C@@H](C)O3)cc1", "cytotoxicity call": "active"}, {"smiles": "CN1CCN(C(=O)C[C@H]2CC[C@H](NC(=O)c3ccc4c(c3)OCO4)[C@H](CO)O2)CC1", "cytotoxicity call": "inactive"}, {"smiles": "Cn1c(=O)c2c(nc(SCSc3nc4c(c(=O)n(C)c(=O)n4C)n3C)n2C)n(C)c1=O", "cytotoxicity call": "inactive"}, {"smiles": "C[C@H](CO)N1C[C@H](C)[C@@H](CN(C)Cc2ccc(C(F)(F)F)cc2)Oc2c(NC(=O)c3nc4ccccc4s3)cccc2C1=O", "cytotoxicity call": "inactive"}, {"smiles": "Cn1ncc2c1CCCC2=O", "cytotoxicity call": "inactive"}, {"smiles": "CN(C)CC(=O)N[C@H]1CC[C@H](CCNC(=O)C2CC2)O[C@H]1CO", "cytotoxicity call": "inactive"}, {"smiles": "CO[C@@H](C(=O)N(C)C[C@H]1OCc2ccccc2-c2c(n(C)c3ccccc23)C(=O)N([C@H](C)CO)C[C@@H]1C)c1ccccc1", "cytotoxicity call": "inactive"}, {"smiles": "COc1ccc(NC(=O)Nc2ccc3c(c2)CC(=O)N([C@@H](C)CO)C[C@H](C)[C@H](CN(C)Cc2ccc(C(F)(F)F)cc2)O3)cc1", "cytotoxicity call": "active"}, {"smiles": "COCC#Cc1cnc2c(c1)C(=O)N([C@@H](C)CO)C[C@H](C)[C@H](CN(C)C(=O)Nc1ccccc1OC)O2", "cytotoxicity call": "inactive"}, {"smiles": "C[C@@H]1CN([C@H](C)CO)C(=O)c2cc(NC(=O)Nc3ccc(C(F)(F)F)cc3)ccc2O[C@@H](C)CCCCO[C@H]1CN(C)Cc1ccc(C(F)(F)F)cc1", "cytotoxicity call": "active"}, {"smiles": "COc1ccc(S(=O)(=O)Nc2ccc3c(c2)C(=O)N([C@@H](C)CO)C[C@H](C)[C@H](CN(C)S(C)(=O)=O)OCCCC[C@@H](C)O3)cc1", "cytotoxicity call": "inactive"}, {"smiles": "COc1ccc(CN(C)C[C@@H]2Oc3ccc(NC(=O)C4CC4)cc3CC(=O)N([C@H](C)CO)C[C@@H]2C)cc1", "cytotoxicity call": "inactive"}, {"smiles": "Cc1noc(C)c1NC(=O)N(C)C[C@@H]1Oc2ccc(NC(=O)Nc3ccc(C(F)(F)F)cc3)cc2C(=O)N([C@H](C)CO)C[C@@H]1C", "cytotoxicity call": "inactive"}, {"smiles": "Cc1ccc(-c2ccc3c(c2)O[C@H](CN(C)C(=O)Nc2ccc(C(F)(F)F)cc2)[C@H](C)CN([C@@H](C)CO)S3(=O)=O)cc1", "cytotoxicity call": "inactive"}, {"smiles": "C[C@@H]1CN([C@@H](C)CO)C(=O)c2cc(NC(=O)CCCN(C)C)ccc2O[C@@H](C)CCCCO[C@H]1CN(C)CC1CCCCC1", "cytotoxicity call": "inactive"}, {"smiles": "C[C@@H]1CN([C@@H](C)CO)C(=O)c2cc(NS(=O)(=O)c3ccc(Cl)cc3)ccc2O[C@H]1CN(C)Cc1ccc(Oc2ccccc2)cc1", "cytotoxicity call": "inactive"}, {"smiles": "CCOC(=O)c1c(CNCCN(CC)CC)n(-c2ccccc2)c2cc(Br)c(OC)cc12", "cytotoxicity call": "inactive"}, {"smiles": "COc1ccc(S(=O)(=O)N(C)C[C@@H]2OCCCC[C@H](C)Oc3ccc(NS(=O)(=O)c4ccc(Cl)cc4)cc3C(=O)N([C@H](C)CO)C[C@@H]2C)cc1", "cytotoxicity call": "inactive"}, {"smiles": "Cc1noc(C)c1S(=O)(=O)Nc1ccc2c(c1)C(=O)N([C@@H](C)CO)C[C@H](C)[C@@H](CN(C)C(=O)Nc1ccc(C(F)(F)F)cc1)OCCCC[C@@H](C)O2", "cytotoxicity call": "inactive"}, {"smiles": "C[C@H]1O[C@@H](OC[C@H]2O[C@@H](O[C@H]3CC[C@]4(C)[C@H]5CCC6=C(CC[C@@]7(C(=O)O[C@@H]8O[C@H](CO)[C@@H](O)[C@H](O)[C@H]8O[C@@H]8O[C@H](CO)[C@@H](O)[C@H](O)[C@H]8O)CCC(C)(C)C[C@@H]67)[C@]5(C)CC[C@H]4C3(C)C)[C@H](O)[C@@H](O)[C@@H]2O)[C@H](O)[C@@H](O)[C@@H]1O", "cytotoxicity call": "inactive"}, {"smiles": "COCC#Cc1ccc2c(c1)O[C@@H](CN(C)S(=O)(=O)c1ccc(F)cc1)[C@@H](C)CN([C@@H](C)CO)S2(=O)=O", "cytotoxicity call": "active"}, {"smiles": "C[C@@H]1CCCCO[C@H](CN(C)Cc2ccc(C(=O)O)cc2)[C@H](C)CN([C@H](C)CO)C(=O)c2cc(NC(=O)c3ccccc3)ccc2O1", "cytotoxicity call": "inactive"}, {"smiles": "C[C@H](CO)N1C[C@H](C)[C@@H](CN(C)Cc2ccc(Cl)c(Cl)c2)Oc2c(NC(=O)Nc3ccc(C(F)(F)F)cc3)cccc2C1=O", "cytotoxicity call": "active"}, {"smiles": "CCC(=O)Nc1ccc2c(c1)OC[C@H](C)N(C(=O)CN1CCOCC1)C[C@@H](C)[C@H](OC)CN(C)C2=O", "cytotoxicity call": "inactive"}, {"smiles": "CCCN(C)C[C@@H]1OCCCC[C@@H](C)Oc2ccc(NC(=O)Nc3ccc(C(F)(F)F)cc3)cc2C(=O)N([C@H](C)CO)C[C@@H]1C", "cytotoxicity call": "inactive"}, {"smiles": "CCc1cccc(C(C)C)c1NC(=O)Nc1ccccc1", "cytotoxicity call": "inactive"}, {"smiles": "C[C@H]1CN([C@@H](C)CO)C(=O)Cc2cc(NC(=O)Nc3ccccc3)ccc2O[C@@H]1CN(C)Cc1ccc(Oc2ccccc2)cc1", "cytotoxicity call": "active"}, {"smiles": "O=C(/C=C/c1cc2c(cc1Br)OCCO2)c1c(-c2ccccc2)c2cc(Cl)ccc2[nH]c1=O", "cytotoxicity call": "active"}, {"smiles": "COC(=O)C1=C(C)NC(C)=C(C(=O)OCCCN2CCC(c3ccccc3)(c3ccccc3)CC2)[C@@H]1c1cccc([N+](=O)[O-])c1", "cytotoxicity call": "active"}, {"smiles": "C[C@H]1CN([C@@H](C)CO)C(=O)c2c(c3ccccc3n2C)-c2ccccc2CO[C@@H]1CN(C)Cc1ccc(-c2ccccc2)cc1", "cytotoxicity call": "inactive"}, {"smiles": "C[C@H]1CN([C@@H](C)CO)C(=O)Cc2cc(NC(=O)Cc3ccccc3)ccc2O[C@@H]1CN(C)S(=O)(=O)c1ccc(F)cc1", "cytotoxicity call": "inactive"}, {"smiles": "C[C@@H]1CCCCO[C@@H](CN(C)C(=O)Nc2cccc3ccccc23)[C@H](C)CN([C@@H](C)CO)C(=O)c2cc(NC(=O)NC3CCCCC3)ccc2O1", "cytotoxicity call": "inactive"}, {"smiles": "COCC(=O)N1C[C@@H](C)[C@H](OC)CN(C)C(=O)c2cc(NC(=O)c3ccc(OC)cc3)ccc2OC[C@H]1C", "cytotoxicity call": "inactive"}, {"smiles": "O=C(CCCl)NCCc1ccccc1", "cytotoxicity call": "inactive"}, {"smiles": "C[C@@H](O)[C@@H](O)[C@@H](O)C/C=N/NC(=O)c1ccc(C(=O)NO)cc1", "cytotoxicity call": "inactive"}, {"smiles": "C[C@H](CO)N1C[C@H](C)[C@@H](CN(C)Cc2ccc(C(=O)O)cc2)Oc2c(NC(=O)Nc3cccc4ccccc34)cccc2C1=O", "cytotoxicity call": "inactive"}]}]}
